PubChem BioAssay AID1159580 (chemical genetic matrix, 2015)
“And” between values parts separate entries of the source, which are not always exact repeats. Equal entries are not always repeated. The campaign covered roughly 5,500 compounds. About 2,000 (36%) were called active. Roughly 18% stayed inconclusive and do not appear here. Cut-off read from the data, not from the text of the source: active = normalized growth mostly below about 0.91 (no sharp cut-off); inconclusive = no clear call, values can overlap the other calls; inactive = mostly above about 0.92. The list shows a part of the results.

Assay: chemical genetic growth profiling, strain panel (AID 1159580);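 note: tested at 20 µM; growth read once vehicle control cultures reached saturation at 30 °C; 1 = growth at the plate median or of vehicle wells; lower values mean less growth of the strain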
Settings: growth OD

Measured: normalized growth

CCC1C(=O)OCC1Cc1cncn1C (stereo unspecified)
inactive: S. cerevisiae deletion strains, locus YJR075W, strain HOC1, hits give low values 1.01 and 0.997 and 1.02 | S. cerevisiae deletion strains, locus YKL009W, strain mrt4, hits give low values 0.99 and 0.991 | S. cerevisiae deletion strains, locus YKL068W, hits give low values 1 and 0.995 | S. cerevisiae deletion strains, locus YKL085W, strain MDH1 (second series), hits give low values 1.01 and 1.04 | S. cerevisiae deletion strains, locus YKL085W, strain MDH1, hits give low values 1.01 and 1.04 | S. cerevisiae deletion strains, locus YKL160W, strain elf1, hits give low values 1.03 and 1.01 | S. cerevisiae deletion strains, locus YKL190W, strain CNB1, hits give low values 1.02 and 1.01 | S. cerevisiae deletion strains, locus YKR001C, strain vps1, hits give low values 1.01 | S. cerevisiae deletion strains, locus YKR026C, strain gcn3, hits give low values 1.02 and 0.993 | S. cerevisiae deletion strains, locus YKR091W, strain srl3, hits give low values 1.02 | S. cerevisiae deletion strains, locus YLL001W, strain dnm1, hits give low values 1.02 | S. cerevisiae deletion strains, locus YLL026W, hits give low values 1.01 and 1.02 | S. cerevisiae deletion strains, locus YLL041C, strain sdh2, hits give low values 1.01 and 1.02 | S. cerevisiae deletion strains, locus YLR027C, strain aat2, hits give low values 1.02 and 1.01 | S. cerevisiae deletion strains, locus YLR039C, strain RIC1, hits give low values 1.02 and 1.07 | S. cerevisiae deletion strains, locus YLR058C, strain SHM2, hits give low values 1.01 | S. cerevisiae deletion strains, locus YLR102C, strain apc9, hits give low values 1.01 and 0.998 | S. cerevisiae deletion strains, locus YLR113W, strain HOG1, hits give low values 0.972 | S. cerevisiae deletion strains, locus YLR221C, strain rsa3, hits give low values 1.02 and 1.01 | S. cerevisiae deletion strains, locus YLR258W, strain gsy2, hits give low values 1.02 and 1.01 | S. cerevisiae deletion strains, locus YLR262C, strain YPT6 (second series), hits give low values 1.04 and 1.05 | S. cerevisiae deletion strains, locus YLR262C, strain YPT6, hits give low values 1.04 and 1.1 | S. cerevisiae deletion strains, locus YLR268W, strain sec22, hits give low values 1.06 and 0.999 | S. cerevisiae deletion strains, locus YLR320W, strain mms22, hits give low values 1.03 and 1.02 | S. cerevisiae deletion strains, locus YLR330W, strain CHS5, hits give low values 1.01 | S. cerevisiae deletion strains, locus YLR342W, strain FKS1 (second series), hits give low values 0.996 and 1 | S. cerevisiae deletion strains, locus YLR342W, strain FKS1, hits give low values 1.02 | S. cerevisiae deletion strains, locus YLR357W, strain rsc2, hits give low values 0.988 and 0.997 | S. cerevisiae deletion strains, locus YLR370C, strain arc18, hits give low values 1.01 and 1.02 | S. cerevisiae deletion strains, locus YLR371W, strain rom2, hits give low values 1.01 and 0.995 | S. cerevisiae deletion strains, locus YLR384C, strain iki3, hits give low values 1.02 and 1.03 | S. cerevisiae deletion strains, locus YLR418C, strain cdc73, hits give low values 1.02 | S. cerevisiae deletion strains, locus YML016C, strain PPZ1, hits give low values 1.01 | S. cerevisiae deletion strains, locus YML032C, strain rad52, hits give low values 1.03 and 0.985 | S. cerevisiae deletion strains, locus YML120C, strain ndi1, hits give low values 1.02 and 1.03 | S. cerevisiae deletion strains, locus YML124C, strain tub3, hits give low values 1.01 and 0.994 | S. cerevisiae deletion strains, locus YMR058W, strain fet3, hits give low values 1.01 and 1.02 | S. cerevisiae deletion strains, locus YMR078C, strain ctf18, hits give low values 1.02 and 0.99 | S. cerevisiae deletion strains, locus YMR125W, strain sto1, hits give low values 1.02 | S. cerevisiae deletion strains, locus YMR129W, hits give low values 1.01 and 1.02 | S. cerevisiae deletion strains, locus YMR205C, strain PFK2, hits give low values 1.04 and 1.02 | S. cerevisiae deletion strains, locus YMR223W, strain ubp8, hits give low values 0.991 and 1 | S. cerevisiae deletion strains, locus YMR231W, strain pep5, hits give low values 1.02 and 1.01 | S. cerevisiae deletion strains, locus YMR263W, strain SAP30, hits give low values 1.01 and 0.995 and 1.02 | S. cerevisiae deletion strains, locus YMR307W, strain GAS1, hits give low values 0.989 and 1.01 and 0.99 | S. cerevisiae deletion strains, locus YNL067W, strain RPL9B, hits give low values 1.01 | S. cerevisiae deletion strains, locus YNL071W, strain lat1, hits give low values 1.01 and 1.02 | S. cerevisiae deletion strains, locus YNL128W, strain TEP1, hits give low values 1.01 | S. cerevisiae deletion strains, locus YNL153C, strain GIM3, hits give low values 1.02 and 0.971 | S. cerevisiae deletion strains, locus YNL175C, strain NOP13, hits give low values 1.01 and 0.972 | S. cerevisiae deletion strains, locus YNL183C, strain NPR1, hits give low values 0.95 | S. cerevisiae deletion strains, locus YNL197C, strain WHI3, hits give low values 1.01 and 0.989 | S. cerevisiae deletion strains, locus YNL209W, strain ssb2, hits give low values 1.02 | S. cerevisiae deletion strains, locus YNL224C, strain SQS1, hits give low values 1 and 0.989 | S. cerevisiae deletion strains, locus YNL233W, strain BNI4, hits give low values 1.01 and 1.02 | S. cerevisiae deletion strains, locus YNL248C, strain rpa49, hits give low values 1 and 1.01 | S. cerevisiae deletion strains, locus YNL250W, strain rad50, hits give low values 1.01 and 0.986 | S. cerevisiae deletion strains, locus YNL271C, strain bni1, hits give low values 1.01 | S. cerevisiae deletion strains, locus YNL298W, strain CLA4, hits give low values 1.01 and 0.999 | S. cerevisiae deletion strains, locus YNL307C, strain MCK1, hits give low values 1.02 and 1.01 | S. cerevisiae deletion strains, locus YNL322C, strain KRE1 (second series), hits give low values 1.02 | S. cerevisiae deletion strains, locus YNL322C, strain KRE1, hits give low values 1.01 | S. cerevisiae deletion strains, locus YNR049C, strain mso1, hits give low values 1.02 and 1.01 | S. cerevisiae deletion strains, locus YNR052C, strain pop2, hits give low values 1.01 and 0.997 | S. cerevisiae deletion strains, locus YOL006C, strain TOP1, hits give low values 1.1 and 1.08 | S. cerevisiae deletion strains, locus YOL012C, strain htz1 0.844 and 0.846 | S. cerevisiae deletion strains, locus YOL147C, strain pex11, hits give low values 1.02 and 0.99 | S. cerevisiae deletion strains, locus YOR001W, strain rrp6, hits give low values 0.998 and 1.02 | S. cerevisiae deletion strains, locus YOR061W, strain CKA2, hits give low values 1.01 and 1.02 | S. cerevisiae deletion strains, locus YOR069W, strain VPS5, hits give low values 1.01 | S. cerevisiae deletion strains, locus YOR070C, strain gyp1, hits give low values 1.02 | S. cerevisiae deletion strains, locus YOR080W, strain dia2, hits give low values 1.02 | S. cerevisiae deletion strains, locus YOR083W, strain WHI5 (second series), hits give low values 0.992 and 1 | S. cerevisiae deletion strains, locus YOR083W, strain WHI5, hits give low values 1.02 | S. cerevisiae deletion strains, locus YOR106W, strain vam3, hits give low values 1.02 | S. cerevisiae deletion strains, locus YOR136W, strain idh2, hits give low values 1.02 and 1 | S. cerevisiae deletion strains, locus YOR144C, strain elg1, hits give low values 1.02 and 0.993 | S. cerevisiae deletion strains, locus YOR184W, strain ser1, hits give low values 1.04 and 1.01 | S. cerevisiae deletion strains, locus YOR231W, strain MKK1, hits give low values 0.976 | S. cerevisiae deletion strains, locus YOR265W, strain rbl2, hits give low values 1.02 and 1.01 | S. cerevisiae deletion strains, locus YOR270C, strain vph1, hits give low values 1.02 and 1.07 | S. cerevisiae deletion strains, locus YOR290C, strain snf2, hits give low values 1.03 and 0.969 | S. cerevisiae deletion strains, locus YOR316C, strain cot1, hits give low values 1.02 and 0.999 | S. cerevisiae deletion strains, locus YPL051W, strain arl3, hits give low values 1.02 and 1.01 | S. cerevisiae deletion strains, locus YPL055C, strain LGE1, hits give low values 1.06 and 1 | S. cerevisiae deletion strains, locus YPL078C, strain atp4, hits give low values 1.02 and 1.01 | S. cerevisiae deletion strains, locus YPL106C, strain sse1, hits give low values 1.02 | S. cerevisiae deletion strains, locus YPL240C, strain hsp82, hits give low values 1.03 and 1.02 | S. cerevisiae deletion strains, locus YPL241C, strain CIN2, hits give low values 1.01 | S. cerevisiae deletion strains, locus YPL256C, strain CLN2, hits give low values 0.979 | S. cerevisiae deletion strains, locus YPR119W, strain clb2, hits give low values 1.01 and 0.99 | S. cerevisiae deletion strains, locus YPR141C, strain kar3, hits give low values 1.01 and 1 | S. cerevisiae deletion strains, locus YPR163C, strain tif3, hits give low values 1.03 and 0.994 | S. cerevisiae deletion strains, locus YPR167C, strain met16, hits give low values 1.02 and 0.995 | S. cerevisiae deletion strains, strain wtn01, hits give low values 1.03 and 0.997 | S. cerevisiae strains, strain wild type, hits give low values 1.01
